Screens (PubChem)
GRIN3A LBD mod: NR3A (human) ligand-binding domain modulation. NR3A LBD differential scanning fluorimetry, Tm shift; 0% = protein alone, 100% = glycine-bound protein. Tm shift relative to glycine control, % at 25 µM. actives 2.5% (n = 340,000);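 active = melting temperature shift of at least 10% of the positive control shift, at one fixed dose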
NadD inh: inhibitors of Staphylococcus aureus NadD. purified NadD enzyme, colorimetric absorbance read-out. inhibition, % at 20 µM. actives 0.78% (n = 360,000); in the data active = inhibition above about 26%
SMARCA2 act: SMARCA2 function activation, primary screen; MG213 cells, MMTV-luciferase reporter, dexamethasone, overnight; activation, % at 9.1 µM; actives 1% (n = 370,000); AID 652017; in the data active = activation above about 7.8%;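 also: 0% = vehicle wells and 100% = reference activator wells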
SKN-1 inh: inhibitors of C. elegans SKN-1. actives 0.49% (n = 360,000). inhibition, % at 21.8 µM. C. elegans VP596 Pgst-4::GFP/RFP ratio, acrylamide-induced, 24 h;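 active = interference check ratio from 0.5 to 1.5 plus GFP to RFP signal ratio inhibition reaching or exceeding a fixed threshold, cut at about 30% in these data, passing the limit was not always enough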
esBAF inh: blocks esBAF chromatin remodeling in mouse ES cells; reporter increase, % at 12.5 µM; actives 2% (n = 350,000); Bmi1-luciferase knock-in reporter, 24 h; 100% = twice the neutral-well signal; AID 602393; in the data active = activation above about 40%;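 also: 0% = median of the plate's neutral control wells and 100% = double that signal; a rise in the Bmi1 reporter signal indicates esBAF inhibition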
Vif imaging: HIV Vif inhibition. HEK293T cells, Vif self-association by quenched fluorescence, imaging, 24 h. inhibition, % at 7.49 µM. actives 0.35% (n = 340,000). AID 602346; in the data active = inhibition above about 50%, passing the limit was not always enough
* hit, by the source's call. The list is not random: actives were taken first. Their share in the collection is about 5.2%.

For N/C(=N\OC(=O)c1ccccc1Cl)c1ccccc1 the results were GRIN3A LBD mod 2.0, NadD inh -11.9, SMARCA2 act 4.3, SKN-1 inh 61.5*, esBAF inh -31.9 and Vif imaging -5.6.
O=C(Nc1ccc2c(c1)OCO2)C1CC(c2ccccc2O)=NO1 (centres undefined) was read as GRIN3A LBD mod 0.0, NadD inh -3.3, SMARCA2 act -1.8, SKN-1 inh 1.1, esBAF inh 24.9 and Vif imaging -5.5.
`CN(C)c1ccc(/C=C2\Oc3ccc(C#Cc4cccc(N)c4)cc3C2=O)cc1` gave GRIN3A LBD mod 5.2, NadD inh 16.6, SKN-1 inh 53.7, esBAF inh 34.0 and Vif imaging 62.6*.
For C[C@@H]1CCCCO[C@H](CN(C)Cc2ccc3c(c2)OCO3)[C@@H](C)CN([C@H](C)CO)C(=O)c2cc(NS(=O)(=O)c3ccccc3)ccc2O1 the results were esBAF inh -1.3.
O=C(Nc1cccc(Cl)c1)Nc1cccc(Cl)c1 was read as GRIN3A LBD mod 32.8*, NadD inh -0.4, SMARCA2 act -0.3, SKN-1 inh -21.1, esBAF inh 5.0 and Vif imaging -8.7.
CCNC(=O)[C@@H]1[C@@H](CO)[C@@H]2Cn3c(ccc(-c4ccc(F)cc4)c3=O)[C@H]1N2C was read as esBAF inh 1.9.
Screening C[C@H](CO)N1C[C@H](C)[C@H](CN(C)C(=O)C2CC2)Oc2cc(Br)ccc2S1(=O)=O returned esBAF inh -3.0.
Screening Nc1nonc1-n1nnc(C(=O)N/N=C/c2ccccc2Cl)c1COc1ccc(F)cc1 returned GRIN3A LBD mod 22.8*, NadD inh 7.1, SMARCA2 act -1.5, SKN-1 inh -10.1 and Vif imaging -6.5.
Screening Cc1ccc(Nc2nnc(SC3CCOC3=O)s2)cc1 (centres undefined) returned GRIN3A LBD mod 1.7, NadD inh 1.6, SMARCA2 act -1.5, SKN-1 inh -6.0 and Vif imaging 0.9.
COCCCNC(=S)N(Cc1ccccc1)Cc1nc2ccccc2c(=O)[nH]1 was read as GRIN3A LBD mod -6.5, NadD inh 3.3, SMARCA2 act 0.3, SKN-1 inh 14.5, esBAF inh 2.8 and Vif imaging -14.5.
C[C@@H](NC(=O)C[C@@H]1CC[C@H](NC(=O)Cc2ccccn2)[C@@H](CO)O1)c1ccccc1 was read as esBAF inh 1.0.
For C[C@@H]1CN([C@@H](C)CO)C(=O)c2cc(-c3cccnc3)cnc2O[C@@H]1CN(C)C(=O)C1CCOCC1 the results were esBAF inh -2.2.
COC(=O)c1[nH]c2ccccc2c1NC(=O)Oc1ccccc1 was read as GRIN3A LBD mod 17.0*, NadD inh 6.0, SMARCA2 act 2.0, SKN-1 inh -10.2, esBAF inh 24.3 and Vif imaging -5.0.
Screening O=C(Nc1ccc(N2C(=O)C3C4C=CC(C4)C3C2=O)cc1)Nc1nnc(C(F)(F)F)s1 (centres undefined) returned GRIN3A LBD mod 19.6*, NadD inh -1.7, SMARCA2 act -0.5, SKN-1 inh 3.7, esBAF inh 5.0 and Vif imaging 0.3.
For Cn1cnnc1SC1c2cccc3cccc(c23)C1NS(=O)(=O)c1ccccc1 (centres undefined) the results were GRIN3A LBD mod 4.5, NadD inh 0.5, SMARCA2 act -0.8, SKN-1 inh 5.7 and Vif imaging -1.2.
For O=C(O)C(Oc1ccc2ccccc2c1)c1ccccc1 (centres undefined) the results were GRIN3A LBD mod 4.5, NadD inh -8.5, SMARCA2 act -4.9, SKN-1 inh 39.5*, esBAF inh -8.8 and Vif imaging 0.7.
Cc1ccc(NC(=S)Nc2cccc3cnccc23)cc1C was read as GRIN3A LBD mod -1.9, NadD inh 7.8, SMARCA2 act -1.5, SKN-1 inh 10.5, esBAF inh 45.5* and Vif imaging -8.9.
Cn1c(=O)n(Cc2ccccc2Cl)c2ccccc21 was read as GRIN3A LBD mod 1.1, NadD inh -2.7, SMARCA2 act 0.9, SKN-1 inh 8.9, esBAF inh -3.4 and Vif imaging -0.7.
Screening COCC(=O)N1C[C@H](C)[C@@H](OC)CN(C)C(=O)c2cc(NC(=O)C3CCC3)ccc2OC[C@H]1C returned esBAF inh -4.4.
Screening O=C1/C(=C/c2ccccn2)SC(=S)N1c1ccc(O)cc1 returned GRIN3A LBD mod -1.3, NadD inh -0.3, SMARCA2 act -2.3, SKN-1 inh 8.5 and Vif imaging -6.6.
`Cc1cccc(Cc2cnc(NC(=O)CN3C(=O)/C(=C/c4ccccc4)SC3=S)s2)c1` gave GRIN3A LBD mod -0.7, NadD inh 31.0*, SMARCA2 act 1.2, SKN-1 inh 3.2, esBAF inh 3.8 and Vif imaging -13.9.
Screening C=CCNC(=S)NNC(=O)COc1ccc2cc(Br)ccc2c1 returned GRIN3A LBD mod -7.6, NadD inh 1.1, SMARCA2 act 6.2, SKN-1 inh -5.9, esBAF inh 40.7* and Vif imaging -7.4.
`CN(C)/C=N/c1cnc(C(=O)c2ccc(Cl)cc2)n1C` gave GRIN3A LBD mod -1.4, NadD inh -1.8, SMARCA2 act 1.0, SKN-1 inh 7.5, esBAF inh 45.4* and Vif imaging -2.5.
Screening COc1cc(Cl)ccc1OCc1cc(C(=O)NC(C)Cc2cnccn2)no1 (centres undefined) returned GRIN3A LBD mod 7.3, NadD inh -6.4, SMARCA2 act 4.3, SKN-1 inh -7.5, esBAF inh 66.6* and Vif imaging -2.2.
Screening Cc1ccc(O)c(N=Nc2ccccc2)n1 returned GRIN3A LBD mod 2.0, NadD inh -0.6, SMARCA2 act 2.8, SKN-1 inh 24.1, esBAF inh 62.8* and Vif imaging -1.6.
For Cc1ccc(C(=O)O)cc1-c1ccc(/C=C2\SC(=O)N(CC(=O)Nc3ccccc3)C2=O)o1 the results were GRIN3A LBD mod -2.9, NadD inh 33.8*, SMARCA2 act -1.7, SKN-1 inh 10.4, esBAF inh -1.9 and Vif imaging 0.8.
`COc1ccc(S(=O)(=O)Nc2ccc3c(c2)C(=O)N([C@H](C)CO)C[C@@H](C)[C@H](CN(C)C(=O)CCC(F)(F)F)OCCCC[C@@H](C)O3)cc1` gave esBAF inh 9.6.
`O=C(C[C@H]1C[C@H]2c3cc(NC(=O)c4ccc5c(c4)OCO5)ccc3O[C@H]2[C@H](CO)O1)NCCc1ccccc1` gave esBAF inh -4.1.
For Cc1ccc(Oc2nc(-c3ccccc3)ncc2S(=O)(=O)c2ccc(C)cc2)cc1 the results were GRIN3A LBD mod 11.4*, NadD inh -3.2, SMARCA2 act 2.4, SKN-1 inh 1.9, esBAF inh 3.9 and Vif imaging -3.0.
C[C@H](CO)N1C[C@H](C)[C@H](CN(C)S(=O)(=O)c2ccc(Cl)cc2)Oc2c(NC(=O)c3cnccn3)cccc2C1=O was read as esBAF inh -2.2.
